# FUS yeast rescue = FUS proteinopathy suppression in yeast. S. cerevisiae FUS-expressing, growth rescue, OD600, 24 h. Potency, µM (series often up to 76.6 µM), hits mostly activators. actives 0.24% (n = 390,000); also: nearly all actives have a fitted effect of over 55% in size
#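 FUS-expressing yeast, raffinose-pregrown, induced in 2% galactose minimal medium at OD 0.005; compounds in a dilution series, 24hr at 30C. Growth restoration read as absorbance at 600 nm. CP55940 positive control, DMSO negative.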
# MBNL1 CUG block = inhibitors of human MBNL1 binding to CUG repeat RNA | Q9NR56 | actives 0.036% (n = 280,000) | TR-FRET MBNL1-His/biotin-(CUG)12 binding, 665/545 ratio | Potency, µM (titrated, usually from 57.5 µM), most hits filed as inhibitors; active = well fitted inhibition curve with a large enough effect in the signal ratio, with a control signal flat, not every such curve was filed as active; inconclusive = small, poorly fitted or top-dose-only effect, or effect the other way, or a change in a side signal; inactive = no such curve, though single readings can be large or run the other way; the % refers to the signal ratio
# Target sequence (Q9NR56 whole entry, looked up): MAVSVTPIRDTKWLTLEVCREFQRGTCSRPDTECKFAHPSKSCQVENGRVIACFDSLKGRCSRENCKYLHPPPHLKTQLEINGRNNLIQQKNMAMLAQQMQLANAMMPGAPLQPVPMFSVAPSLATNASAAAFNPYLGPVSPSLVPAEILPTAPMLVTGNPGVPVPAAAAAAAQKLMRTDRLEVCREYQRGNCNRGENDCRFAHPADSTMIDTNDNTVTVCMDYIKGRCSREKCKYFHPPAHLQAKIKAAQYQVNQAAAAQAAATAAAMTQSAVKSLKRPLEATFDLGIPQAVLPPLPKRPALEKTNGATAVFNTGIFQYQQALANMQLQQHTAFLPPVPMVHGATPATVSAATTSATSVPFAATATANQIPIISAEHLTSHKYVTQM
#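 MBNL1-His + Biotin-(CUG)12, cpd titration 92 nM–58 uM; Tb anti-His Ab 0.055 ng/ul, SA-XL665 5 nM (final); 60 min RT; ratiometric 665/545 nm, Ex 340 nm; normalized to buffer and full-complex controls.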
# aSyn rescue = rescues yeast growth from alpha-synuclein toxicity; Yeast expressing alpha-synuclein, growth rescue, BacTiter-Glo, 24 h; Potency, µM (doses to about 46.1 µM), hits mostly activators; actives 0.14% (n = 370,000); AID 652106; also: nearly all actives have a fitted effect of over 65% in size
#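 Screening used galactose-induced yeast with toxic alpha-synuclein levels, exposed to compound for 24 hr at 30 deg C. Cell growth, read with BacTiter-Glo luminescence, gave the measured signal.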
# TDP-43 yeast inh = TDP-43 toxicity inhibition in yeast. TDP-43 expressing yeast growth rescue, BacTiter-Glo, 24 h. Potency, µM (series often up to 46.1 µM), actives largely listed as activators. actives 1.8% (n = 410,000); also: nearly all actives have a fitted effect of over 50% in size
#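 Luminescence from BacTiter-Glo reports growth of TDP-43-expressing yeast after 24 hr at 30 deg C with compound. Cells were raffinose-pregrown to mid-log, then seeded in galactose medium at OD600=0.02.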
# Abeta yeast res = A-beta toxicity reversal in yeast | AID 1347071 | Potency, µM (series often up to 46.1 µM), actives largely listed as activators | yeast expressing A-beta42, growth rescue, OD600, 48 h; response scale: 0% DMSO, 100% iron-clioquinol control | actives 0.063% (n = 410,000); also: nearly all actives have a fitted effect of over 55% in size
#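 Yeast growth medium received pinned compounds, then yeast cells expressing toxic A-beta were added; plates incubated at 30 C for 48 hr. Growth read as absorbance at 600 nm, normalized to DMSO and equimolar FeCl3 plus clioquinol controls.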
# Glioma ERSR ind = ER stress response induction in glioma; U87-MG GRP78 promoter luciferase reporter, 16 h; Potency, µM, most hits filed as activators; actives 0.02% (n = 420,000); also: series mostly up to about 76 µM; nearly all actives have a fitted effect of over 35% in size
#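 Stably transfected U87-MG human glioma cells carrying a GRP78-based luminescent sensor were seeded at 1000 cells/well, pin-dosed with compounds and incubated 16 h. Luciferase reagent was then added, and end-point luminescence was read after 10 min at room temperature.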
# Numbers stand for hits; 0 = inactive; ? = inconclusive; - = no result shown; [ ] = dose if it differs, or a comment. Only some compounds are listed: those with a hit (about 2% of all), similar ones and a draw of the others. Unless noted, calls follow the shape of the dose curve; as a rule, active = well fitted curve in the direction sought with a large enough effect; inconclusive = small, poorly fitted or top-dose-only effect, or another doubt; inactive = no such curve, though single readings can be large; an effect the other way counts as inactive or inconclusive.
SMILES,FUS yeast rescue,MBNL1 CUG block,aSyn rescue,TDP-43 yeast inh,Abeta yeast res,Glioma ERSR ind
CN1C(=O)C2(OCC(C)([N+](=O)[O-])CO2)c2ccccc21 (configuration not stated),0,0,0,0,0,0
Cc1cc(OC(F)F)ccc1NC(=S)NC1CCCC1,0,0,0,0,13µM,0
CCOC(=O)c1sc(NC(=O)Nc2ccccc2F)nc1C,0,0,0,0,0,0
CC(=O)N1CCN(C(C)=O)c2ccccc21,-,-,0,0,0,0
CC1CC(C)CN(c2nc(N(C)c3ccccc3)nc(N)c2[N+](=O)[O-])C1 (configuration not stated),0,0,0,18µM,0,0
COc1ccc(C(O)c2nc(-c3cccc(O)c3)cs2)cc1 (configuration not stated),0,-,?,20µM,?,0
Cc1nc(C)c(-c2csc(NCc3ccccc3)n2)s1,0,?,0,20µM,0,0
COC(=O)c1cccc(C(=O)N2CCc3c(cnc(C)c3CNC(=O)c3ccsc3)C2)c1,-,-,-,-,-,0
COc1ccc(-c2cc(C(=O)NN=Cc3ccc(C)s3)[nH]n2)cc1,0,-,-,-,-,-
CCc1ccc(C(C)NC(=O)c2cc(C)oc2C)cc1 (configuration not stated),0,0,0,13µM,0,0
Cc1cc2ncn(-c3ncnc4scc(-c5ccccc5)c34)c2cc1C,-,0,0,8.9µM,0,0
CCc1nnn2c1Cn1c3ccccc3c(=O)n1[C@@H](C)C2,0,-,-,-,-,-
CC(=O)NC(CCC(N)=O)C(=O)O (configuration not stated),-,-,-,-,-,0
Cn1c(N)c(C(C[N+](=O)[O-])c2c(F)cccc2Cl)c(=O)n(C)c1=O (configuration not stated),0,0,0,11.2µM,0,0
O=C(Nc1ccc(Nc2ccccc2)cc1)c1ccc(Cl)c([N+](=O)[O-])c1,?,0,0,0,0,0
O=C(Cc1ccccc1)Nc1nc2ccccc2s1,0,0,0,?,7.1µM,0
CC(=O)Nc1ccc(NC(=O)c2nc(SCc3ccccc3F)ncc2Cl)cc1,-,-,32µM,-,-,0
COc1ccc(-n2nc([N+](=O)[O-])c(=NCc3ccc4c(c3)OCO4)n2O)cc1,-,-,0,13µM,0,0
COc1cc(=O)n2c(c1C(=O)N(C)Cc1nonc1C)CCN(C(=O)c1cc(C)ccc1C)CC2,-,-,-,-,-,0
CN1C(=O)c2ccccc2N(C)C1c1cccs1 (configuration not stated),0,0,0,0,0,0
O=c1ccc2ccc(O)c(O)c2o1,-,-,0,-,-,41.4µM
Cc1cccc(N2CCN(C(=O)c3oc(=O)c4ccccc4c3-c3ccccc3)CC2C)c1 (configuration not stated),?,-,-,13µM,0,0
COc1ccc(C)cc1NC(=O)CSc1nnc(-c2ccco2)n1N,0,0,0,0,0,0
CCc1ccc(CNCC(=O)N2CCC3(CC2)OCCO3)s1,0,-,-,-,-,-
O=C(NCCCOc1ccc([N+](=O)[O-])cc1Cl)OCc1ccccc1,-,-,?,15.8µM,0,0
SMILES,FUS yeast rescue,MBNL1 CUG block,aSyn rescue,TDP-43 yeast inh,Abeta yeast res,Glioma ERSR ind
CN(C)c1ccc(C(=O)OCC(=O)NC2CCCCCC2)cc1,0,0,0,0,0,0
O=C(c1ccc(COc2ccc(Cl)cc2Cl)o1)N1CCCC1,-,0,0,12.6µM,0,?
Cc1ccc(-n2ncc3c(NCc4ccco4)ncnc32)cc1C,0,0,0,0,0,0
O=C(N/N=C/c1ccc(N2CCOCC2)cc1)c1ccncc1,-,-,0,0,0,0
O=[N+]([O-])c1ccc(/C=N/Nc2nc(N3CCCCC3)nc(N3CCCCC3)n2)cc1,0,0,0,0,0,0
COc1ccc(Nc2ccccc2C(=O)O)cc1,0,0,0,0,0,0
Cc1cccc(N2CCN(C(=O)c3c(C)oc4ncnc(N5CCCCC5)c34)CC2)c1C,0,-,-,35µM,0,0
O=C(NCc1ccccc1F)c1sc2ncccc2c1-n1cccc1,0,-,-,20µM,0,0
O=C(Nc1ccccc1)C1COc2ccccc2O1 (configuration not stated),0,0,0,0,0,0
CC(C)(C)CC(C)(C)N=C1Nc2cc(Cl)c(Cl)cc2N[C@]12C[C@H]1CCCC(=O)N3CC[C@@H](C2)[C@@H]13,-,-,-,-,-,0
COc1cc(/C=C/c2ccc3ccccc3n2)cc(OC)c1OC,-,-,0,-,-,0
Cn1nc(C(=O)NC2CCCC2)c2ccccc2c1=O,0,-,0,0,0,0
C(=C\c1c[nH]c2ccccc12)/c1nccc2ccccc12,-,-,0,-,-,0
CCNC(=S)Nc1ccc2c(c1)c(=O)n(C)n2-c1ccc(C(C)(C)C)cc1,31.6µM,-,0,0,0,0
COc1ccc(NC(=O)C(C2CC2)n2c(=O)c(-c3ccccc3)nc3ccccc32)cc1 (configuration not stated),0,-,0,20µM,0,-
Cc1cc(-c2ccco2)c(C#N)c2nc3ccccc3n12,0,?,0.562µM,3.98µM,0,0
O=C(NCC1CCCO1)C(c1cccs1)N(Cc1ccccc1)C(=O)c1ccc(-c2ccccc2)[nH]1 (configuration not stated),-,0,0,16µM,0,0
CC(C)[C@H]1Cn2nnc(-c3ccccc3)c2Cn2c3ccccc3c(=O)n21,0,-,-,-,-,-
O=c1[nH]c(=O)n([C@H]2C[C@@H](O)[C@@H](CO)O2)cc1C=CBr,-,-,0,-,-,0
CCOC(=O)c1ccc(OCC2c3cc(OC)c(OC)cc3CCN2C(=O)Cc2ccc(F)cc2)cc1 (configuration not stated),13µM,-,0,20µM,0,0
C=C1CC2(OC1=O)c1ccccc1CCc1ccccc12,-,-,0,1.8µM,0,0
CCCS(=O)(=O)NCc1c(C)ncc2c1CCN(C(=O)c1cccc(C(F)(F)F)c1)C2,-,-,-,-,-,0
Cc1cccc(NC(=O)c2cnn(-c3ccccc3)c2C)c1C,0,0,0,0,0,0

# Screening results deposited in PubChem by National Center for Advancing Translational Sciences (NCATS).
